HCV inhibitor: HCV inhibition | Huh7.5.1 HCVcc-Cre infection, luciferase reporter, 44 h | Potency, µM (doses to about 41.8 µM), actives largely listed as inhibitors | 340,000 compounds, 3.4% hits; active = well fitted inhibition curve with a large enough effect; inconclusive = small, poorly fitted or top-dose-only effect, or another doubt; inactive = no such curve, though single readings can be large or run the other way
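Infectious HCVcc-Cre (~0.5 moi) was added to cells just after compound, with cells seeded 4 h earlier at 1,000 per well. Luciferase activity after 44 h culture reported infection; substrate was incubated 15 min at room temperature before reading.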
FMDV inh: foot and mouth disease virus antiviral activity; 410,000 compounds, 1.2% hits; FMDV antiviral cell-based qHTS; Potency, µM (top dose mostly 57.9 µM), most hits filed as inhibitors; calls by dose curve; tested in HEK293T cells; note: read-out not given here; nearly all actives have a fitted effect of over 45% in size
MARV entry inh: Marburg virus entry inhibition; Potency, µM (top dose mostly 37.8 µM), most hits filed as inhibitors; Marburg virus pseudotyped entry inhibition, cell reporter; 300,000 compounds, 1.8% hits; calls by dose curve; tested in HEK293 cells
Lassa entry inh: blocks Lassa virus binding to or entry into cells; Potency, µM (titrated, usually from 37.9 µM), actives largely listed as inhibitors; 300,000 compounds, 1.2% hits; AID 540256; Lassa virus pseudotype entry inhibition, cell reporter; calls by dose curve; tested in HEK293 cells; note: nearly all actives have a fitted effect of over 50% in size
HCMV antiviral: blocks human cytomegalovirus replication; HFF cells, HCMV-luciferase reporter, 72 h; hits give low values; activity change, negative = inhibition, % at 57.5 µM; 410,000 compounds, 4.5% hits; AID 1259415; in the data active = activity change below about -60%; inconclusive = no clear call, values can overlap the other calls; inactive = above about -39%
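HFF cells seeded 16 h at 37C, treated with compounds, infected with luciferase-reporter HCMV at MOI 1 PFU/cell; luciferase read at 72 h post infection, normalized to buffer-only and Salinomycin controls.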
A number is an active result; – = inactive; ? = inconclusive; · = no result shown; + = active, no number; ! = not active in a repeat; [ ] = dose if it differs, or a comment. Rows were chosen to be rich in hits. Some 7.9% of all compounds tested hit in one or more screens of this group.

SMILES | HCV inhibitor | FMDV inh | MARV entry inh | Lassa entry inh | HCMV antiviral
CC(C)NC(=O)Nc1ccc(Br)cc1Cl | ? | – | – | ? | -61
CC(=O)N(C)c1nc(N)n(-c2ccccc2)n1 | – | – | · | · | –
CCN(CC)c1ccc2cc(-c3nc4ccccc4[nH]3)c(=O)oc2c1 | ? | 4.47µM | ? | ? | ·
O=C(Nc1ccc2nc3n(c(=O)c2c1)CCCC3)c1cccc(F)c1 | – | – | · | · | –
COc1ccc(-c2sc3ccc(N4CCOCC4)cc3c2C#CC2(O)CCCCC2)cc1 | 2.8µM | ? | · | · | –
COc1ccc(N=C2SCC(=O)N2CCc2ccc(OC)c(OC)c2)cc1 | ? | ? | · | · | –
COCCCNC(=O)c1ccc(Cn2c(=O)c3ccccc3n(CC(N)=O)c2=O)cc1 | · | – | – | ? | –
CCC[C@H]1[C@@H](NS(=O)(=O)c2cccc([N+](=O)[O-])c2)CC[C@@]23CCCN2C(=O)CCC[C@@H]13 | · | · | · | · | –
Cc1cc(-c2ccc(C)c(S(=O)(=O)NCCc3ccc(S(N)(=O)=O)cc3)c2)on1 | – | – | · | – | -64!
CCc1ccc(C2CC(=O)N(c3cccc(C(F)(F)F)c3)C3=C2C(=O)OC3)cc1 (stereo not drawn) | · | – | – | – | –
O=C1NCN(c2ccccc2)C12CCNCC2 | – | ? | – | – | –
COc1ccc(S(=O)(=O)Nc2ccc(Nc3ccccc3)cc2)cc1 | ? | – | · | · | -69.6
CCOc1ccccc1NC(=O)Nc1cc2c(cc1N1CCCCC1)n(CC)c(=O)n2CC | · | – | · | ? | -62
CCCCc1c(C)nc2c(-c3ccc(OC)cc3)c(C)[nH]n2c1=O | · | ? | – | – | –
CCOC(=O)CSC(=S)NC(=O)c1ccc(OC)cc1 | – | – | – | – | -86.9
COc1ccc(C(C)=O)cc1COC(=O)c1c(C)noc1C | 10µM | – | ? | – | –
COc1cccc(CSc2nc3n(n2)C(CC(C)C)C(C(=O)Nc2ccccc2C)=C(C)N3)c1 (stereo not drawn) | · | – | · | – | –
[N-]=[N+]=Nc1ccc(C(=O)CSC[C@H](NC(=O)CC[C@H](N)C(=O)O)C(=O)NCC(=O)O)cc1 | · | · | 5µM | ? | ·
O=C(/C=C/c1ccc2ccccc2n1)N1CCN(S(=O)(=O)c2ccc(F)cc2)CC1 | – | ? | · | · | -80.1
CC(=O)N1c2ccc(S(=O)(=O)NCC3CCC(C(=O)N4CC(C)CC(C)C4)CC3)cc2CC1C (stereo not drawn) | 14µM | – | · | · | –
C[C@H](NC(=O)[C@@H]1Cc2ccccc2CN1C(=O)OC(C)(C)C)C(=O)NC1CCCCC1 | – | – | – | – | +
CC(C)(c1ccccc1)c1ccc(OCCCN2CCNCC2)cc1 | 8.91µM | – | ? | ? | -88.3
O=C(CCCCCn1c(=O)c2sccc2n(CC(=O)Nc2ccccc2F)c1=O)NCc1ccc2c(c1)OCO2 | · | – | – | – | –
CCOC(=O)c1cccn1C1C(=O)N(Cc2ccc(Cl)nc2)c2ccc(F)cc21 (stereo not drawn) | · | · | · | · | –
Cc1ccccc1OCCOC(=O)c1cc(S(=O)(=O)N2CCCCC2)ccc1N1CCOCC1 | 11µM | ? | ? | ? | –
SMILES | HCV inhibitor | FMDV inh | MARV entry inh | Lassa entry inh | HCMV antiviral
Cn1c(=O)c2c(SCC(=O)c3ccccc3)nc(C3CC3)nc2n(C)c1=O | – | ? | · | · | ·
Cc1ccc2[nH]c(=O)c(CN(Cc3ccc4c(c3)OCO4)Cc3nnnn3C3CCCC3)cc2c1 | ? | – | ? | 3.5µM | –
CCOC(=O)c1cnc(-n2nc(C)cc2C)nc1NCCc1ccccc1 | – | ? | ? | – | -92
C(/C=C/c1ccccc1)=N/N1CCN(c2ccccc2)CC1 | – | – | ? | – | -101
COc1cc(Nc2ncc3c(n2)CCN(Cc2cc(Br)cs2)C3)cc(OC)c1 | · | – | · | – | –
COc1ccc(/C=C2\SC(=S)N(CCC(=O)Nc3ccccc3C(=O)O)C2=O)cc1 | – | – | – | – | –
CC(C)(C)n1cccc1/C=C1\C(=O)NC(=O)N(c2ccccc2)C1=O | – | – | – | – | –
Cc1cc(N/N=C/c2ccccc2)nc(NCc2ccccc2)n1 | 6.3µM | – | ? | ? | –
Cc1nn(C)c(C)c1NC(=O)CCl | – | – | – | 11µM | -70
CC(=O)C1=C(c2ccc(Cl)c(Cl)c2)N(C(C)=O)n2cnnc2S1 | · | ? | · | ? | -99
O=C(NC1CCCC1)C1CCN(C(=O)NCc2ccccc2)CC1 | – | – | · | · | -63
O=C(NC1CCCCC1)N1CCN(c2ccccc2)CC1 | – | – | – | – | –
CCOc1ccc(NS(=O)(=O)c2ccc(NC(=O)C3CC3)cc2)cc1 | ? | – | – | – | –
CCOc1ccc(C2=C(C(=O)CC)Sc3nncn3N2C(=O)CC)cc1 | · | ? | · | ? | -101
COc1ccc(-c2sc3ccccc3c2-c2ccc(OCCN(C)C)cc2)cc1 | ? | ? | · | · | –
Cc1cccc(C2c3[nH]c4ccccc4c3CCN2C(=O)c2noc3c2CCCC3)n1 (stereo not drawn) | ? | – | · | · | –
CCCn1c(C(O)c2ccc(OC)cc2)nc2ccccc21 (stereo not drawn) | – | – | – | – | –
C#CCOCCOCCOCCNc1nc(N2CCOCC2)nc(N2CCN(C(=O)CCCCCCCCCCNC(=O)[C@@H]([C@H](C)O)n3cc(C)nn3)CC2)n1 | – | – | · | · | –
Cc1nc2ccc(NC(=O)c3ccc(Cl)c(S(=O)(=O)N(C)c4ccccc4)c3)cc2s1 | ? | 8.9µM | ? | ? | -101
O=C1C=CC(=O)N1 | ? | – | · | · | ?
O=C(Nc1ccc(Cl)cc1)c1csc(C(O)c2cccc(OC(F)(F)F)c2)n1 (stereo not drawn) | · | · | · | · | –
CNc1ccc(Br)cc(C(=O)/C=C/c2cccc(Cl)c2Cl)c1=O | ? | 20µM | · | · | –
O=C(Nc1ccc(SC(F)F)cc1)c1ccc2c(=O)n3c(nc2c1)CCC3 | 4µM | ? | · | · | -70
COCCNC(=O)c1cccc(OC2CCN(Cc3cccc(C(C)=O)c3)CC2)c1 | – | ? | · | · | –
COC(C(=O)C(O)C(C)O)C1Cc2cc3cc(OC4CC(OC5CC(O)C(O)C(C)O5)C(O)C(C)O4)c(C)c(O)c3c(O)c2C(=O)C1OC1CC(OC2CC(OC3CC(O)C(OC)C(C)O3)C(O)C(C)O2)C(O)C(C)O1 (stereo not drawn) | 1µM | – | – | – | -98
FC(F)(F)c1cnc(-c2cc3c(c(OCC4CCCO4)c2)OCCN(Cc2cccn2-c2nccs2)C3)c(Cl)c1 (stereo not drawn) | · | – | · | · | ·
CC1=C(c2ccc(C)c(C)c2)S(=O)(=O)N(Cc2ccc(C(=O)NCc3ccccc3F)cc2)C1=O | · | – | – | · | –
COc1ccc(Oc2c(Cl)cnn(-c3ccc(Cl)c(Cl)c3)c2=O)cc1 | ? | 28.2µM | ? | ? | –
CCOc1ccccc1OCCCC(=O)Nc1ccc(Cl)c(S(=O)(=O)N2CCOCC2)c1 | 7.94µM | ? | · | · | ?
